Where “and” joins values, the source holds several entries; their conditions need not be identical. Identical values can stand only once. Calls of active or inactive are those of the source. Rule for the calls: active = hit-call score of the fitted dose curve at least 0.9, where 1 is the maximum; inactive = score below 0.9.
What was measured:
[1] = BSK_CASM3C_Proliferation: Cell Proliferation Assessment in the BioMAP Diversity Plus: CASM3C Assay (AID 2283047); conditions: primary human coronary artery smooth muscle cells;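 note: sulforhodamine B total protein stain as relative cell number at 560 nm; sub-confluent cells exposed 48 h before staining; fitted both ways against DMSO so gain or loss of cell number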
[2] = BSK_CASM3C_SRB: Viability Assessment in the BioMAP Diversity Plus: CASM3C Assay (AID 2283050); conditions: primary human coronary artery smooth muscle cells;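 note: cells exposed to compound for 24 h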
[3] = read-out: Tissue Factor, F3 (gene 2152); experiment: BSK_CASM3C_TissueFactor: BioMAP Diversity Plus: CASM3C Assay for Tissue Factor Biomarker Activity (AID 2283052); conditions: primary human coronary artery smooth muscle cells; actives raise or lower the signal;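 note: cell surface tissue factor protein level read by ELISA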
[4] = read-out: Interleukin-8 (IL8), CXCL8 (gene 3576); experiment: BSK_hDFCGF_IL8: BioMAP Diversity Plus: hDFCGF Assay for Interleukin-8 (IL8) Biomarker Activity (AID 2283058); conditions: primary human foreskin fibroblasts; actives raise or lower the signal
Procedure, shortened: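 Cells used are human skin primary fibroblasts. Chemical is added, cultures run 24 h, then IL-8 is quantified by ELISA, and gain or loss versus DMSO control is fitted in both directions.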

[5] = BSK_hDFCGF_Proliferation: Cell Proliferation Assessment in the BioMAP Diversity Plus: hDFCGF Assay (AID 2283059); conditions: primary human foreskin fibroblasts;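 note: curves fitted for both rise and fall of signal versus DMSO baseline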
Procedure, shortened: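 Primary human foreskin fibroblasts, sub-confluent; […]; 10% TCA fix, 0.1% SRB stain, A560 total protein. Gain/loss fitted bidirectionally vs DMSO control.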

[6] = BSK_hDFCGF_SRB: Viability Assessment in the BioMAP Diversity Plus: hDFCGF Assay (AID 2283061); conditions: primary human foreskin fibroblasts;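 note: cells exposed to compound for 24 h before the read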
Procedure, shortened: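 Readout is SRB absorbance at 560 nm, reflecting total protein in parallel cultures of human foreskin fibroblasts harvested 24 h after chemical dosing. Activity was fitted bidirectionally relative to DMSO.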

[7] = read-out: TIMP metallopeptidase inhibitor 1 (TIMP1), TIMP1 (gene 7076); experiment: BSK_hDFCGF_TIMP1: BioMAP Diversity Plus: hDFCGF Assay for TIMP metallopeptidase inhibitor 1 (TIMP1) Biomarker Activity (AID 2283062); conditions: primary human foreskin fibroblasts; actives raise or lower the signal
Procedure, shortened: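 Human skin fibroblasts (primary), hDFCGF system; compound exposure 24 h; TIMP-1 by ELISA; bidirectional fit vs DMSO negative control; overt cytotoxicity by SRB in parallel wells.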

[8] = read-out: Monokine induced gamma interferon (MIG), CXCL9 (gene 4283); experiment: BSK_hDFCGF_MIG: BioMAP Diversity Plus: hDFCGF Assay for Monokine induced gamma interferon (MIG) Biomarker Activity (AID 2283063); conditions: primary human foreskin fibroblasts; actives raise or lower the signal
Procedure, shortened: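 Chemicals were added to primary human foreskin fibroblast cultures, which were sampled 24 h later. MIG levels were then quantified by ELISA and responses fitted in both directions relative to DMSO.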

[9] = read-out: Plasminogen activator inhibitor-1 (PAI1), SERPINE1 (gene 5054); experiment: BSK_hDFCGF_PAI1: BioMAP Diversity Plus: hDFCGF Assay for Plasminogen activator inhibitor-1 (PAI1) Biomarker Activity (AID 2283066); conditions: primary human foreskin fibroblasts; actives raise or lower the signal
Procedure, shortened: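 PAI-1 levels in human dermal foreskin fibroblasts were quantified by ELISA 24 h after dosing, with gain or loss analysed against DMSO. Overt cytotoxicity was checked by sulforhodamine B total-protein staining in parallel cultures.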

[10] = read-out: Interferon-gamma inducible Protein 10 (IP10), CXCL10 (gene 3627); experiment: BSK_KF3CT_IP10: BioMAP Diversity Plus: KF3CT Assay for Interferon-gamma inducible Protein 10 (IP10) Biomarker Activity (AID 2283068); conditions: primary human keratinocytes with fibroblasts; actives raise or lower the signal
Procedure, shortened: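 In a primary skin co-culture of keratinocytes and fibroblasts, IP-10 is quantified by ELISA at 24 h after dosing. SRB staining of parallel wells monitors overt toxicity. Curves are fitted both directions against DMSO.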

[11] = BSK_KF3CT_SRB: Viability Assessment in the BioMAP Diversity Plus: KF3CT Assay (AID 2283069); conditions: primary human keratinocytes with fibroblasts;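 note: read 24 h after compound addition; fitted for both signal gain and loss against DMSO baseline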
Procedure, shortened: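 Overt cytotoxicity is assessed as total protein by sulforhodamine B staining in parallel human skin co-cultures at 24 h after dosing. DMSO serves as negative control and baseline.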

[12] = read-out: Interleukin-1 alpha (IL1a), IL1A (gene 3552); experiment: BSK_KF3CT_IL1a: BioMAP Diversity Plus: KF3CT Assay for Interleukin-1 alpha (IL1a) Biomarker Activity (AID 2283070); conditions: primary human keratinocytes with fibroblasts; actives raise or lower the signal
Procedure, shortened: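 Readout is IL-1a level by ELISA, compared bidirectionally with DMSO as baseline. Cells: human keratinocytes co-cultured with foreskin fibroblasts, harvested 24 h post-dose.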

[13] = read-out: TIMP metallopeptidase inhibitor 2 (TIMP2), TIMP2 (gene 7077); experiment: BSK_KF3CT_TIMP2: BioMAP Diversity Plus: KF3CT Assay for TIMP metallopeptidase inhibitor 2 (TIMP2) Biomarker Activity (AID 2283071); conditions: primary human keratinocytes with fibroblasts; actives raise or lower the signal
Procedure, shortened: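 TIMP-2 measured by ELISA at 24 h in human keratinocyte/fibroblast primary co-cultures exposed to chemicals. Both increases and decreases were fitted against DMSO. Parallel cultures were stained with SRB for total protein as an overt-cytotoxicity check.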

[14] = read-out: Matrix Metallopeptidase 9 (MMP9), MMP9 (gene 4318); experiment: BSK_KF3CT_MMP9: BioMAP Diversity Plus: KF3CT Assay for Matrix Metallopeptidase 9 (MMP9) Biomarker Activity (AID 2283074); conditions: primary human keratinocytes with fibroblasts; actives raise or lower the signal;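 for AC50: MMP9 protein level quantified by ELISA in the co-culture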
Procedure, shortened: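 Values come from bidirectional fitting relative to DMSO of MMP-9 levels, which were measured by ELISA. Measurements were taken 24 h after chemical dosing of a keratinocyte and foreskin fibroblast co-culture.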

[15] = read-out: urokinase plasminogen activator (uPA), PLAU (gene 5328); experiment: BSK_KF3CT_uPA: BioMAP Diversity Plus: KF3CT Assay for urokinase plasminogen activator (uPA) Biomarker Activity (AID 2283075); conditions: primary human keratinocytes with fibroblasts; actives raise or lower the signal
Procedure, shortened: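 Values derive from bidirectional fitting against DMSO controls. Keratinocyte/foreskin fibroblast co-cultures received chemical; 24 h later uPA was detected by ELISA, with SRB total-protein staining in parallel wells for overt cytotoxicity.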

CD40, CD40 (gene 958) = experiment: BSK_LPS_CD40: BioMAP Diversity Plus: LPS Assay for CD40 Biomarker Activity (AID 2283076); conditions: primary human HUVEC with PBMC; actives raise or lower the signal
Procedure, shortened: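 Cells were dosed, incubated 24 h, then assayed for CD40 by ELISA. Gain or loss of signal was analysed relative to DMSO controls. The culture paired human umbilical vein endothelium with peripheral blood mononuclear cells.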

[16] = read-out: E-selectin (Homo sapiens) (UniProt P16581); experiment: BSK_LPS_Eselectin: BioMAP Diversity Plus: LPS Assay for Eselectin Biomarker Activity (AID 2283077); conditions: primary human HUVEC with PBMC; actives raise or lower the signal
Procedure, shortened: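 Primary human vascular co-culture (endothelium plus PBMC) was dosed with chemical, then E-selectin quantified by ELISA at 24 h. Endpoint values derive from bidirectional curve fitting relative to DMSO.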

[17] = BSK_LPS_SRB: Viability Assessment in the BioMAP Diversity Plus: LPS Assay (AID 2283079); conditions: primary human HUVEC with PBMC;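 note: total protein by sulforhodamine B absorbance as a cytotoxicity measure; measured one day after compound addition; fitted in both directions against DMSO so loss or gain of signal counts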
Procedure, shortened: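 Readout is SRB absorbance at 560 nm (0.1% stain, TCA-fixed parallel cultures) as a total-protein cytotoxicity measure. Cells: primary human umbilical vein endothelium plus peripheral blood mononuclear cells, 24 h after chemical exposure; DMSO served as baseline.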

[18] = read-out: Monocyte Chemoattractant Protein-1 (MCP1), CCL2 (gene 6347); experiment: BSK_LPS_MCP1: BioMAP Diversity Plus: LPS Assay for Monocyte Chemoattractant Protein-1 (MCP1) Biomarker Activity (AID 2283081); conditions: primary human HUVEC with PBMC; actives raise or lower the signal;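 for AC50: co-culture stimulated with LPS; secreted MCP-1 protein quantified by ELISA in culture supernatant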
Procedure, shortened: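 Human endothelial–PBMC co-cultures were dosed with chemical, then LPS-driven MCP-1 levels were quantified by ELISA at 24 h. Activity in either direction was fitted versus DMSO negative control.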

[19] = read-out: Tumor necrosis factor (Homo sapiens) (UniProt P01375); experiment: BSK_LPS_TNFa: BioMAP Diversity Plus: LPS Assay for Tumour Necrosis Factor alpha (TNFa) Biomarker Activity (AID 2283085); conditions: primary human HUVEC with PBMC; actives raise or lower the signal;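 for AC50: TNFa protein level quantified by ELISA in the co-culture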
Procedure, shortened: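 TNFa was quantified by ELISA in LPS-activated co-cultures of human endothelial cells and PBMC, 24 h post-dosing. Both increases and decreases versus DMSO were fitted.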

Measured: AC50

Sequence of Tumor necrosis factor (Homo sapiens) (P01375 whole entry, looked up): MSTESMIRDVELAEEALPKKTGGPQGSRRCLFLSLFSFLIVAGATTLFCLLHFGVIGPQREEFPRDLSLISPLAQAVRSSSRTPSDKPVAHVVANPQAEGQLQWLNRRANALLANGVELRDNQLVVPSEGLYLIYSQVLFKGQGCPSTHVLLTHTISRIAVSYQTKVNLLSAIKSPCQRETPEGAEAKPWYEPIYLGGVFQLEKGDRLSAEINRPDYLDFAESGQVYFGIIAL
Sequence of E-selectin (Homo sapiens) (P16581 whole entry, looked up): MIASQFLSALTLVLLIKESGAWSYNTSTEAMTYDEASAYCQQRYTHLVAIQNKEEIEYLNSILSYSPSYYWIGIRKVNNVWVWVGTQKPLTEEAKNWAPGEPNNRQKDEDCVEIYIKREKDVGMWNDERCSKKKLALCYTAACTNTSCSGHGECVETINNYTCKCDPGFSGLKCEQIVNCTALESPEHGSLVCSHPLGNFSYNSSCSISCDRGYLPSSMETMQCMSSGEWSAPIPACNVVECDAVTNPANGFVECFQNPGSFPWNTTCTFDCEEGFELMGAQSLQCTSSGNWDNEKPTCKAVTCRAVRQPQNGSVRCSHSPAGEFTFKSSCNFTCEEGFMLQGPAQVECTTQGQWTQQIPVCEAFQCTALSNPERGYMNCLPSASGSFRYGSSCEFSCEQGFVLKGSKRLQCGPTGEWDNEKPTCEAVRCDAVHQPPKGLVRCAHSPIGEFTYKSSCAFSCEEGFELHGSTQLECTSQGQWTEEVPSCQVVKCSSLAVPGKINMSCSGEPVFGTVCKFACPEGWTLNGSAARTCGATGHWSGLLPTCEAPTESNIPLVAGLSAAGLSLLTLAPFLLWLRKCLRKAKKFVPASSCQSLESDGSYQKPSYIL

Sc1nc2ccccc2s1
active: [3] 0.016 µM | [17] 3.97 µM | [18] 504 nM
inactive: all other assays above

Oc1cccc2ccccc12
active: [5] 13.3 µM
inactive: all other assays above

O=[N+]([O-])c1cc(S(=O)(=O)Nc2ccccc2)ccc1Nc1ccccc1
inactive: [1] | [2] | [3]
active: [4] 38.9 µM and 36.7 µM | [5] 14 µM and 14.3 µM | [6] 27.7 µM and 29 µM | [7] 30.3 µM and 29.5 µM | [8] 31 µM and 31.3 µM | [9] 26.6 µM and 25.4 µM | [10] 30.2 µM and 32.4 µM | [11] 34.6 µM | [12] 31 µM and 32.2 µM | [13] 32.6 µM and 30.4 µM | [14] 31.5 µM and 29.5 µM | [15] 32.8 µM and 32.9 µM | CD40, CD40 (gene 958) 32.6 µM and 20 µM | [16] 20 µM and 26.5 µM | [17] 31.1 µM and 28.7 µM | [18] 29.1 µM and 28.5 µM | [19] 5.14 µM and 5.08 µM

Cc1c(C(N)=O)cc([N+](=O)[O-])cc1[N+](=O)[O-]
inactive: all assays above

OC(C(F)(F)F)(C(F)(F)F)C(O)(C(F)(F)F)C(F)(F)F
inactive: [3] | [4] | [6] | [7] | [15] | [19]
active: [1] 27.7 µM and 28.9 µM | [2] 30 µM and 26.9 µM | [5] 15.5 µM and 16.8 µM | [8] 30 µM | [9] 33.1 µM and 33.8 µM | [10] 48.7 µM and 47.2 µM | [11] 46.9 µM and 58.2 µM | [12] 52.7 µM and 54 µM | [13] 50.7 µM and 51.8 µM | [14] 43 µM and 46.1 µM | CD40, CD40 (gene 958) 29.8 µM and 21.6 µM | [16] 24.4 µM and 51.9 µM | [17] 30.3 µM and 24.3 µM | [18] 23.9 µM and 23.3 µM

COc1ccccc1Oc1c(NS(=O)(=O)c2ccc(C(C)(C)C)cc2)nc(-c2ncccn2)nc1OCCO
active: [3] 1.97 µM and 5.36 µM | [5] 20 µM and 15.3 µM
inactive: all other assays above

C1CN(CCOCCN2CCOCC2)CCO1
inactive: all assays above

CC(C)C1OCCN1CCOC(=O)NCCCCCCNC(=O)OCCN1CCOC1C(C)C (stereo not given)
inactive: all assays above

CC(C)CC(=O)CC(C)CC(C)C (stereo not given)
inactive: [4] | [7] | [8] | [10] | CD40, CD40 (gene 958) | [18] | [19]
active: [1] 32 µM | [2] 31.6 µM | [3] 31.7 µM | [5] 39.5 µM | [6] 34.7 µM | [9] 32.2 µM | [11] 36.7 µM | [12] 35 µM | [13] 32.2 µM | [14] 36.4 µM | [15] 30.4 µM | [16] 29.6 µM | [17] 31.7 µM

CCCCCCCCCCCCCCCCCC[N+](C)(C)C
active: [1] 2.09 µM | [2] 5.94 µM | [3] 3.27 µM | [4] 8.41 µM | [5] 0.388 µM | [6] 1.34 µM | [7] 3.47 µM | [8] 3.28 µM | [9] 1.13 µM | [10] 3.66 µM | [11] 2.49 µM | [12] 6.81 µM | [13] 1.2 µM | [14] 3.32 µM | [15] 3.33 µM | CD40, CD40 (gene 958) 6.84 µM | [16] 8.27 µM | [17] 2.72 µM | [18] 3660 nM
inactive: [19]

COc1cc(CNC(=O)CCCC/C=C/C(C)C)ccc1O
active: [5] 1.26 µM and 1.37 µM
inactive: all other assays above

CCC[Si](OC(C)=O)(OC(C)=O)OC(C)=O
inactive: all assays above

Source: PubChem BioAssay (EPA / NIEHS)
